TDP1 cell CPT – DT40-hTDP1 cell growth loss with CPT; AID 686979; chicken DT40 Tdp1-/-;hTDP1 cells + 20 nM CPT, ATP luminescence, 48 h; 420,000 tested, 12% active; Potency, µM (doses to about 46.2 µM), actives largely listed as inhibitors; also: nearly all actives have a fitted effect of over 55% in size
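Chicken DT40 Tdp1-/- cells complemented with human TDP1, 400 cells/well, exposed to compounds plus 20 nM camptothecin for at least 48 h at 37 C; viability read as ATP content by CellTiter-Glo luminescence.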
ELG1 repair inh – ELG1-dependent DNA repair inhibition; AID 504467; HEK293T ELG1-luciferase reporter, luminescence, 16 h; DNA damage induced by 5-fluorouridine; Potency, µM (top dose mostly 46.1 µM), most hits filed as inhibitors; 330,000 tested, 2.3% active; also: nearly all actives have a fitted effect of over 55% in size
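Overnight (16 hr) co-exposure of 2,000 cells/well to 5-fluorouridine and compound at 37 °C preceded detection. Luciferase was quantified via ONE-Glo luminescence; loss of signal denotes inhibition.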
TDP1 block – TDP1 (human) enzyme inhibition | recombinant TDP1, AlphaScreen DNA substrate cleavage | Potency, µM (highest dose often 130 µM), most hits filed as inhibitors | Q9NUW8 | 350,000 tested, 0.28% active; also: nearly all actives have a fitted effect of over 40% in size
Target sequence (Q9NUW8 whole entry, looked up): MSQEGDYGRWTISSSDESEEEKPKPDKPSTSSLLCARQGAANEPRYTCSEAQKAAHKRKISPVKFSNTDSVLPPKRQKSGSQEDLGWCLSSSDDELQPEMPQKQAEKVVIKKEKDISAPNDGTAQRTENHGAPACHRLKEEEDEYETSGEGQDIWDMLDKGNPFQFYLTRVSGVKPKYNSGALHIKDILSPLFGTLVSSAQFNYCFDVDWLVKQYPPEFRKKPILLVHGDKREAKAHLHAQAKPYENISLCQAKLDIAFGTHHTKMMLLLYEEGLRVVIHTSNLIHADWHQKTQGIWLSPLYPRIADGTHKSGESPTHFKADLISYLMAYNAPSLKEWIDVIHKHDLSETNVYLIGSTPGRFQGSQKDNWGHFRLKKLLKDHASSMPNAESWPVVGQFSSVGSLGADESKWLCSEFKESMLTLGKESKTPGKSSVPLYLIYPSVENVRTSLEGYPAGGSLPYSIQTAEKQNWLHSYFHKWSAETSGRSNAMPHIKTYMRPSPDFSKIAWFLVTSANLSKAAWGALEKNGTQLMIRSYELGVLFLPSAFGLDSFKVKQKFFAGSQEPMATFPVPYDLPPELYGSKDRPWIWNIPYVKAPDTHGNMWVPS
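E. coli-derived human Tdp1, 1 nM final. Cpd preinc 15 min RT; substrate 15 nM final, 5 min RT; AS bead mix 10 ug/ml final, 10 min RT. Signal loss = tyrosine-FITC cleavage. No-enzyme wells = max signal.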
IL-1B inflam inh – inflammasome signaling inhibition, IL-1 beta readout. AID 743279. THP-1 LPS/ATP IL-1B secretion, AlphaLISA, 16 h; stronger effect = lower value. 360,000 tested, 4.7% active. activity change, % at 57.5 µM; in the data active = activity change below about -50%; inconclusive = mostly about -30% to -49%
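Secreted IL-1B measured by AlphaLISA bead assay after 16 h compound exposure of THP-1 cells; compounds (final up to 57.5 uM) added 1 h before LPS (250 ng/mL) and ATP (1.25 mM) stimulation; lower signal means less secretion.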
DT40 TDP1 no CPT – qHTS for Inhibitors of human tyrosyl-DNA phosphodiesterase 1 (TDP1): qHTS in cells in absence of CPT; DT40 Tdp1-/- hTDP1 cells, no CPT, ATP luminescence, 48 h; Potency, µM (doses to about 46.2 µM), most hits filed as inhibitors; 420,000 tested, 15% active; AID 686978, 2013; also: nearly all actives have a fitted effect of over 55% in size
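Cells were dispensed at 400 per well, compounds added by pin tool, plates incubated ≥48 hr at 37 °C, then CellTiter-Glo added for 30 min at room temperature before luminescence reading. Line: DT40 Tdp1-/- complemented with hTDP1; camptothecin omitted.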
Giardia killer – kills Giardia lamblia; Giardia lamblia trophozoite viability; activity change, % at 7.66 µM, hits read low; 340,000 tested, 0.15% active; AID 540267; in the data active = activity change below about -80%; inconclusive = between about -30% and that limit;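 also: parasites exposed to compound for two days anaerobically before the ATP read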
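Trophozoites 100 cells/well + cpd; 48 hrs, 37 deg C, anaerobic. ATPLite 1-Step added, 15-30 min RT, luminescence read (ATP-based viability).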
Large screens that a line does not name were inactive. Sampled rows, rich in hits. Any-hit rate of the full collection: about 19%. Unless noted, calls follow the shape of the dose curve; as a rule, active = well fitted curve in the direction sought with a large enough effect; inconclusive = small, poorly fitted or top-dose-only effect, or another doubt; inactive = no such curve, though single readings can be large; an effect the other way counts as inactive or inconclusive.

CCCc1ccc(S(=O)(=O)N/N=C\c2ccc3c(c2)OCO3)cc1	TDP1 cell CPT inconclusive
Cc1cc(C)n(CC(=O)c2cccc(N)c2)n1	none
FC(F)(F)c1ccc(/C=N/N2CCN(Cc3ccccc3)CC2)cc1	IL-1B inflam inh -60
COc1ccc(C(=O)N/N=C/c2ccccn2)cc1OC	TDP1 cell CPT inconclusive, DT40 TDP1 no CPT inconclusive
Cc1ccc(C2C(C#N)=C(N)Oc3cc(N)ccc32)cc1 (stereo not given)	none
Cc1ccc(NC(=S)N2CCCCC2)cc1C	ELG1 repair inh inconclusive, DT40 TDP1 no CPT inconclusive (no result: TDP1 block)
CC(C)OCCCNC(=O)c1ccc2c(c1)S(=O)(=O)c1ccccc1C2=O	DT40 TDP1 no CPT inconclusive
N#Cc1ccccc1Sc1ccccc1C(=O)NCC(c1ccco1)N1CCCC1 (stereo not given)	TDP1 cell CPT 23µM, DT40 TDP1 no CPT inconclusive
Cc1ccc(CN(c2ccc(C(=O)N3CCc4ccccc4C3)cc2)S(C)(=O)=O)cc1	TDP1 cell CPT inconclusive, ELG1 repair inh 16µM, DT40 TDP1 no CPT 15µM
COc1ccc(NC(=O)C(NS(=O)(=O)c2cccc3nsnc23)C(C)C)cc1 (stereo not given)	none (no result: ELG1 repair inh, IL-1B inflam inh, Giardia killer)
COc1ccc(C(=O)COC(=O)c2cccc(NC(=O)c3ccc(OC)c(OC)c3)c2)cc1	TDP1 cell CPT 18µM, DT40 TDP1 no CPT 10µM (no result: ELG1 repair inh, TDP1 block, IL-1B inflam inh, Giardia killer)
CC1(C)CC(=O)c2cc(-c3nc(-c4ccc(Cl)cc4)cs3)c(=O)[nH]c2C1	TDP1 cell CPT inconclusive (no result: ELG1 repair inh, IL-1B inflam inh, Giardia killer)
Cc1ccc(C)c(CN2CCCN(C(=O)Cn3ncc4c3-c3ccccc3OC4)C2)c1	TDP1 cell CPT 13µM, ELG1 repair inh inconclusive, DT40 TDP1 no CPT 16µM
CCn1ncc(Br)c1C(=O)Nc1ccc(F)c([N+](=O)[O-])c1	IL-1B inflam inh -97.4, DT40 TDP1 no CPT inconclusive
c1cc(NC2CC2)nc(-c2ccoc2)n1	none (no result: ELG1 repair inh, TDP1 block, IL-1B inflam inh, Giardia killer)
CC1C(=O)C(C)C(c2cccc(Br)c2)NC1c1cccc(Br)c1 (stereo not given)	none (no result: TDP1 block)
Cc1cc(C)c(O)c(-c2cc(C(=O)Nc3c(C)n(C)n(-c4ccccc4)c3=O)[nH]n2)c1	TDP1 cell CPT inconclusive
Cc1ccc(C(=O)/C=C/NNC(=O)c2ccccc2O)cc1	TDP1 cell CPT 16µM, DT40 TDP1 no CPT inconclusive (no result: TDP1 block)
CC1CCCCN1S(=O)(=O)c1coc(C(N)=O)c1 (stereo not given)	none
Cc1ccc(S(=O)(=O)N2CCN(S(=O)(=O)c3ccc(C)cc3)C2c2ccccc2)cc1	TDP1 cell CPT 18µM, DT40 TDP1 no CPT inconclusive
O=C(NCC1CC1)c1cc2c(c(-c3cccc(-c4ccccc4F)c3)n1)[C@H](CCO)N(C(=O)CC1CC1)C2	TDP1 cell CPT inconclusive, DT40 TDP1 no CPT 18µM (no result: ELG1 repair inh, TDP1 block, Giardia killer)
Oc1cccc(/C=N/N2CCN(c3ccccn3)CC2)c1	ELG1 repair inh inconclusive
O=C(c1ccc(S(=O)(=O)Cc2ccccc2Cl)c([N+](=O)[O-])c1)N1CCOCC1	TDP1 cell CPT 20.6µM, IL-1B inflam inh -99.8, DT40 TDP1 no CPT 20.6µM
COc1ccc(S(=O)(=O)NCc2ccc(C(=O)NCCCN3CCCC(C)C3)cc2)cc1 (stereo not given)	TDP1 cell CPT inconclusive, IL-1B inflam inh -52
CN(C(=O)c1ccc(NC(=O)C2CCCN(C(=O)OC(C)(C)C)C2)cc1)C1CCC1 (stereo not given)	TDP1 cell CPT inconclusive, ELG1 repair inh inconclusive, DT40 TDP1 no CPT 16.4µM
Cn1cc(S(=O)(=O)N2CCc3ccccc32)cc1C(=O)Nc1ccc(Cl)cc1	TDP1 cell CPT 25.9µM, DT40 TDP1 no CPT 25.9µM (no result: TDP1 block)
COCCn1c(SCc2nc3sc(C(=O)OC)c(C)c3c(=O)[nH]2)nc2ccccc21	none
COc1ccc(NC(=O)c2cc(-c3ccccc3O)no2)cc1	none (no result: ELG1 repair inh, IL-1B inflam inh, Giardia killer)
Cc1cc(C)n(-c2nc(NCCCO)c3c4c(sc3n2)CCCC4)n1	TDP1 cell CPT 5.8µM, ELG1 repair inh inconclusive, DT40 TDP1 no CPT 4.11µM
CC(C)CC1C(=O)N(Cc2cn(CCC3OCCCO3)nn2)CCS(=O)(=O)N1Cc1ccc(-c2cccc(CO)c2)cc1 (stereo not given)	DT40 TDP1 no CPT inconclusive (no result: ELG1 repair inh, TDP1 block, Giardia killer)
COc1ccc(CCNCC2C(Oc3ccc(Cl)cc3)C(=O)N2c2ccccc2C)cc1OC (stereo not given)	TDP1 cell CPT inconclusive, ELG1 repair inh inconclusive, IL-1B inflam inh -73, DT40 TDP1 no CPT 23µM

Source: PubChem (National Center for Advancing Translational Sciences (NCATS))
